Assay results from PubChem BioAssay.
Inconclusive results are not listed. Active and inactive are the calls of the source.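 How the source made its calls, unless noted: active means normalized viability below 100% at a tested concentration; inactive means the rest.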

Assays:
[1] = growth inhibition of DIPG glioma cells, dose response, cell-based, SU-DIPG-XVII, MIPE5.0, CellTiter-Glo, qHTS (AID 1347060; cut-off not given, nearly all actives have AC50 up to about 26 µM;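 on AC50: cells exposed to compound for 48 hours before viability readout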); conditions: SU-DIPG-XVII viability, CellTiter-Glo ATP luminescence
[2] = growth inhibition of DIPG glioma cells, dose response, cell-based, SU-DIPG-XIII, MIPE4.0, CellTiter-Glo, qHTS (AID 1347061; cut-off not given, nearly all actives have AC50 up to about 37 µM;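 further: cells exposed to compound for 48 hours before readout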); conditions: SU-DIPG-XIII viability, CellTiter-Glo ATP luminescence
[3] = growth inhibition of DIPG glioma cells, dose response, cell-based, JHH-DIPG-1, MIPE4.0, CellTiter-Glo, qHTS (AID 1347062; cut-off not given, nearly all actives have AC50 up to about 27 µM;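 on AC50: cells exposed to compound for two days before readout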); conditions: JHH-DIPG-1 viability, CellTiter-Glo ATP luminescence
[4] = growth inhibition of DIPG glioma cells, dose response, cell-based, SU-DIPG-IV, MIPE4.0, CellTiter-Glo, qHTS (AID 1347063; cut-off not given, nearly all actives have AC50 up to about 30 µM;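 further: compound exposure lasted 48 hours before the viability readout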); conditions: SU-DIPG-IV viability, CellTiter-Glo ATP luminescence
[5] = growth inhibition of DIPG glioma cells, dose response, cell-based, SU-DIPG-XIII, MIPE5.0, CellTiter-Glo, qHTS (AID 1347064; cut-off not given, nearly all actives have AC50 up to about 23 µM;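 on AC50: cells exposed to compound for 48 hours before the viability read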); conditions: SU-DIPG-XIII viability, CellTiter-Glo ATP luminescence
[6] = SU-DIPG-VI glioma cell viability, MIPE4.0 library, CellTiter-Glo luminescence, qHTS (AID 1347066; cut-off not given, nearly all actives have AC50 up to about 30 µM;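 further: cells exposed to compound for 48 hours before readout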); conditions: CellTiter-Glo ATP luminescence
[7] = JHH-DIPG-1 glioma cell viability, MIPE5.0 library, CellTiter-Glo luminescence, qHTS (AID 1347067; cut-off not given, nearly all actives have AC50 up to about 26 µM;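 further: cells exposed to compound for 48 hours before readout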); conditions: JHH-DIPG-1 glioma viability, CellTiter-Glo ATP luminescence
[8] = SU-DIPG-XXV glioma cell viability, MIPE5.0 library, qHTS (AID 1347068; cut-off not given, nearly all actives have IC50 up to about 30 µM;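 on IC50: cells exposed to compound for 48 hours before viability readout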)
[9] = sensitizers of A549 cells to miR-34 induction, primary screen, imaging, A549 dox-inducible miR-34, nuclei and caspase counts (AID 1347080;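 active means compounds whose cell count with miR-34 switched on is under 0.7 times the count with it off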); conditions: A549 miR-34 inducible, Hoechst nuclei count, 48 h
[10] = viability loss in pontine glioma line – cell-based, SU-DIPG-XXV, MIPE5.0, CellTiter-Glo, qHTS, dose response (AID 1347065; cut-off not given, nearly all actives have AC50 up to about 26 µM;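 further: cells exposed to compound for 48 hours before ATP readout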); conditions: CellTiter-Glo ATP luminescence
[11] = survival rescue of mitochondrial mutant cells in low glucose, primary screen, MELAS cybrids, Rieske KO mouse fibroblasts, CellTiter-Glo (AID 1508586;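 active means mean z-score across replicates of 1.96 or higher in either the MELAS or the Rieske mutant cell line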;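 further: z relative to plate mean and SD of compound and empty wells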)
[12] = ovarian cancer cell viability with rucaparib, profiling panel, oncology-focused library, rucaparib conditional (AID 1508598); conditions: patient-derived ovarian cancer cells, CellTiter-Glo viability, 144 h, stronger effect = lower value
[13] = stronger effect = lower value, cell number ratio, induced over uninduced
[14] = measured here: relative caspase fold change +Dox/-Dox
[15] = measured here: total cells with miR-34 induction, stronger effect = lower value
[16] = measured here: total cells without miR-34 induction

Question: Which results are given for `Clc1ccc2c(N3CCN(CCCN4CCN(c5ccnc6cc(Cl)ccc56)CC4)CC3)ccnc2c1`?
Answer: outcome [1]: inactive; outcome [2]: inactive; outcome [3]: inactive; outcome [4]: inactive; outcome [5]: inactive; outcome [6]: inactive; outcome [7]: inactive; outcome [8]: inactive; fold change [9, 13]: 0.978 (inactive); fold change [9, 14]: 1.67; cell count [9, 15]: 8600; cell count [9, 16]: 8790

Question: Which AC50 [1] does the source give for `CC(C)c1cc(-c2n[nH]c(=O)n2-c2ccc3c(ccn3C)c2)c(O)cc1O` here?
Answer: 37.2 nM (active)

Question: What about the AC50 [2] of the same molecule?
Answer: 132 nM (active)

Question: What about the AC50 [3] of the same molecule?
Answer: 66.2 nM (active)

Question: And the AC50 [4]?
Answer: 59 nM (active)

Question: What about the AC50 [5] of the same molecule?
Answer: 41.7 nM (active)

Question: What about the AC50 [10] of the same molecule?
Answer: 37.2 nM (active)

Question: What about the IC50 [8] of the same molecule?
Answer: 83.3 nM (active)

Question: What about the fold change [9, 13] of the same molecule?
Answer: 1.03 (inactive)

Question: And the fold change [9, 14]?
Answer: 0.773

Question: And the cell count [9, 15]?
Answer: 1450

Question: What about the cell count [9, 16] of the same molecule?
Answer: 1400

Question: What about the z-score ([11]; MELAS cybrid survival, CellTiter-Glo 48 h, stronger effect = higher value) of the same molecule?
Answer: 3.03 (active)

Question: What about the z-score ([11]; Rieske KO mouse fibroblast survival, CellTiter-Glo 72 h) of the same molecule?
Answer: 0.0782

Question: And the viability ([12]; at 0.000305 µM, OCI-C5x cells, with rucaparib 10 µM, 100% = cells with rucaparib alone)?
Answer: 102% (inactive)

Question: And the viability ([12]; at 0.000305 µM, OCI-C5x cells, without rucaparib)?
Answer: 108% (inactive)

Question: And the viability ([12]; at 0.000305 µM, OCI-P5x cells, with rucaparib 20 µM, 100% = cells with rucaparib alone)?
Answer: 116% (inactive)

Question: What about the viability ([12]; at 0.000305 µM, OCI-P5x cells, without rucaparib) of the same molecule?
Answer: 121% (inactive)

Question: And the viability ([12]; at 0.00122 µM, OCI-C5x cells, with rucaparib 10 µM, 100% = cells with rucaparib alone)?
Answer: 100% (inactive)

Question: What about the viability ([12]; at 0.00122 µM, OCI-C5x cells, without rucaparib) of the same molecule?
Answer: 98.2% (active)

Question: And the viability ([12]; at 0.00122 µM, OCI-P5x cells, with rucaparib 20 µM, 100% = cells with rucaparib alone)?
Answer: 124% (inactive)

Question: What about the viability ([12]; at 0.00122 µM, OCI-P5x cells, without rucaparib) of the same molecule?
Answer: 119% (inactive)

Question: And the viability ([12]; at 0.00488 µM, OCI-C5x cells, with rucaparib 10 µM, 100% = cells with rucaparib alone)?
Answer: 96.9% (active)

Question: What about the viability ([12]; at 0.00488 µM, OCI-C5x cells, without rucaparib) of the same molecule?
Answer: 110% (inactive)

Question: And the viability ([12]; at 0.00488 µM, OCI-P5x cells, with rucaparib 20 µM, 100% = cells with rucaparib alone)?
Answer: 126% (inactive)

Question: And the viability ([12]; at 0.00488 µM, OCI-P5x cells, without rucaparib)?
Answer: 124% (inactive)

Question: What about the viability ([12]; at 0.0195 µM, OCI-C5x cells, with rucaparib 10 µM, 100% = cells with rucaparib alone) of the same molecule?
Answer: 117% (inactive)

Question: And the viability ([12]; at 0.0195 µM, OCI-C5x cells, without rucaparib)?
Answer: 117% (inactive)

Question: And the viability ([12]; at 0.0195 µM, OCI-P5x cells, with rucaparib 20 µM, 100% = cells with rucaparib alone)?
Answer: 85.2% (active)

Question: And the viability ([12]; at 0.0195 µM, OCI-P5x cells, without rucaparib)?
Answer: 104% (inactive)

Question: What about the viability ([12]; at 0.0781 µM, OCI-C5x cells, with rucaparib 10 µM, 100% = cells with rucaparib alone) of the same molecule?
Answer: 44.1% (active)
